Compound activity from PubChem.
HCV inh – qHTS Assay for Inhibitors of Hepatitis C Virus (HCV); Potency, µM (series often up to 41.8 µM), without a hit: top-dose activity change, negative = inhibition, usual class: inhibitors; Huh7.5.1 HCVcc-Cre infection, luciferase reporter, 44 h; hit rate 3.4% among 340,000; active = well fitted inhibition curve with a large enough effect; inconclusive = small, poorly fitted or top-dose-only effect, or another doubt; inactive = no such curve, though single readings can be large or run the other way; also: potency is read from the fitted curve at half-maximal effect; % is scaled to controls: 0 for no effect and ±100 for the full control effect
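Luciferase read-out (15 sec integration) after a 15 min room-temperature substrate step quantifies HCVcc-Cre infection. Cells, 1,000 per well, had compound added 4 h post-plating, then virus at ~0.5 moi, and were cultured 44 h.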
FMDV inh – High Throughput Screening for Foot and Mouth Disease Virus Antivirals. FMDV antiviral cell-based qHTS. Potency, µM (highest dose often 57.9 µM), without a hit: at the highest dose activity change, negative = inhibition, actives largely listed as inhibitors. hit rate 1.2% among 410,000. AID 1159524, 2015; calls by dose curve; tested in HEK293T cells; also: read-out not given here; potency is read from the fitted curve at half-maximal effect; % is scaled to controls: 0 for no effect and ±100 for the full control effect; nearly all actives have a fitted effect of over 45% in size
Marburg entry inh – qHTS for inhibitors of binding or entry into cells for Marburg Virus; AID 540276, 2011; hit rate 1.8% among 300,000; Marburg virus pseudotyped entry inhibition, cell reporter; Potency, µM (top dose mostly 37.8 µM), inactives show at the highest dose activity change, negative = inhibition, usual class: inhibitors; calls by dose curve; tested in HEK293 cells; also: potency is read from the fitted curve at half-maximal effect; % is scaled to controls: 0 for no effect and ±100 for the full control effect
LASV entry inh – qHTS for Inhibitors of binding or entry into cells for Lassa Virus. Potency, µM (doses to about 37.9 µM), for inactives: top-dose activity change, negative = inhibition, most hits filed as inhibitors. Lassa virus pseudotype entry inhibition, cell reporter. hit rate 1.2% among 300,000; calls by dose curve; tested in HEK293 cells; also: potency is read from the fitted curve at half-maximal effect; % is scaled to controls: 0 for no effect and ±100 for the full control effect; nearly all actives have a fitted effect of over 50% in size
Shiga toxin inh – A qHTS for Small Molecule Inhibitors of Shiga Toxin; AID 2315, 2010; hit rate 9.2% among 290,000; inhibition, % at 38.7 µM; Vero cells, Shiga toxin protein synthesis inhibition reporter; in the data active = inhibition mostly above about 28%, no sharp cut-off; inactive = mostly below about 43%; also: 0% is about no effect
CHX counter – Cycloheximide Counterscreen for Small Molecule Inhibitors of Shiga Toxin | max response, % | cell reporter, cycloheximide protein synthesis inhibition counterscreen | hit rate 12% among 300,000 | AID 2314, 2010; in the data active = max response mostly above about 13%, no sharp cut-off; inactive = mostly below about 14%; also: read at 38.3 µM for the half of the compounds with a filed dose; 0% is about no effect
* = called active by the depositor; ? = inconclusive; nt = not tested or not shown; [ ] = another dose, or the depositor's remark. Most compounds without a hit are left out; they make up all but 13% or so of the library.

SMILES | HCV inh | FMDV inh | Marburg entry inh | LASV entry inh | Shiga toxin inh | CHX counter
Cc1occc1C(=O)Nc1sc2c(c1C(N)=O)CCCCC2 | ? | 14.3% | ? | ? | 61.6* | 29.1*
Cc1nn2cc(-c3ccc(Cl)cc3)nc2s1 | -6.9% | 22.3% | ? | ? | 111.8* | 58.8*
O=C(NCc1cccs1)c1cc2c(s1)CCCC2 | ? | 43.9% | ? | -30.8% | 85.8* | 45.1*
Cc1ccc(NC2CCCN(C(=O)c3ccc(F)cc3)C2)cc1C (stereo unspecified) | -4.3% | -24.1% | nt | nt | -3.4 | -1.2
COc1cc(/C=C2\COC/C(=C\c3cc(OC)c(OC)c(OC)c3)C2=O)cc(OC)c1OC | 1µM* | 3.55µM* | ? | ? | 43.9* | 27.9*
O=C(Nc1nccs1)c1ccc(COc2ccccc2Cl)o1 | ? | 27.0% | -6.5% | ? | 80.6* | 60.3*
CCN(CC)S(=O)(=O)c1cc(NC(=O)NCCCl)ccc1C | 3.2% | 4.8% | 9.5%[46.1 µM] | ? | 24.2 | 7.0
Cc1ccc(C(=O)NCc2ccc(N(C)C)cc2)cc1NC(=O)c1nsc2ccccc12 | nt | 0.7% | nt | 5.01µM* | nt | nt
CC(=O)Nc1ccc(NC(=O)c2ccccc2Nc2ccccc2)cc1 | ? | 8.5% | 2.5%[46.1 µM] | -10.7% | 2.8 | -2.1
COc1cccc(C(=O)N/N=C(\C)c2ccc(NC(=O)Cc3ccccc3)cc2)c1OC | -15.9% | -6.9% | 17.5%[46.1 µM] | -3.0%[46.1 µM] | 27.0 | 18.4*
CSc1nc2ncc(-c3ccsc3)c(N)n2n1 | 19.3% | 34.4% | 4.6%[46.1 µM] | 29.5% | 62.2* | 48.8*
O=C(Nc1nnc(C23CC4CC(CC(C4)C2)C3)s1)c1ccco1 | 9.8% | 26.0% | 19.7%[46.1 µM] | ? | 53.2* | 35.2*
Cc1ccc(C)c(N2CCN(CCCNC(=O)Cn3cc4c(n3)CCCCC4)CC2)c1 | 5.62µM* | ? | -1.4% | nt | -4.6 | -1.9
O=C(CN(Cc1ccccc1)S(=O)(=O)c1ccc(Br)cc1)NCc1ccco1 | -17.3% | -14.3% | -2.2% | -2.2% | 24.9* | 14.7
Cc1ccc2c(c1)/C(=C/c1ccccc1C)C(=O)N2 | -23.8% | -22.3% | 11.2µM* | ? | 3.6 | -2.1
CCCNC(=O)c1cc(-c2ccc3c(c2)OCO3)on1 | 8.1% | 0.0% | ? | ? | 85.9* | 30.6*
COc1cc(OC)c(C(=O)Nc2cc(Cl)ccc2-n2cncn2)cc1OC | 12.6µM* | -27.7% | -3.4%[46.1 µM] | -1.4% | nt | nt
CCCCOC(=O)NS(=O)(=O)c1sc(CC(C)C)cc1-c1ccc(Cn2c(CC)nc3c(C)cc(C)nc32)cc1 | 12.6µM* | nt | 10µM* | 9.2µM* | nt | nt
Nc1cc2sc(-c3ccc(C(=O)O)cc3)nc2cc1Cl | 37.9% | -59.6% | 13µM* | 13µM* | 30.8* | 25.7*
CCN(C[C@H]1N[C@@](CC)(C(=O)OC)[C@H]2C(=O)N(C)C(=O)[C@@H]12)C(=O)COc1ccccc1 | -15.7%[8.37 µM] | -10.5% | nt | nt | nt | nt
COc1ccc(/C=C/c2ccc3c(Br)ccc(O)c3n2)cc1 | ? | -2.8% | ? | -24.3%[46.1 µM] | 93.9* | 38.8*
CN(C)c1ncc2nc(-c3cccc(C#N)c3)c(=O)n(CCC#N)c2n1 | nt | -4.3% | nt | nt | nt | nt
COc1ccc(NC(=O)CCN2C(=O)C3C4CCC(C4)C3C2=O)cc1 (stereo unspecified) | 16.6% | 20.0% | -13.8% | -14.7% | 38.2 | 17.1*
C=C(C(=O)OCC)C(=O)c1ccccc1 | nt | nt | -6.7%[14.2 µM] | nt | nt | nt
CC(=O)Nc1cccc(-c2csc(C(NC(C)=O)c3ccc(F)c(F)c3)n2)c1 (stereo unspecified) | nt | 6.2% | nt | nt | nt | nt
SMILES | HCV inh | FMDV inh | Marburg entry inh | LASV entry inh | Shiga toxin inh | CHX counter
Cc1cc(C)n(-c2nc(NCCN(C)C)c3c4c(sc3n2)COC(C)(C)C4)n1 | ? | -8.4% | 7.08µM* | 12.6µM* | 10.3 | 8.5
Fc1ccc(COc2ccc(C(=S)N3CCCC3)cc2)cc1 | -18.7% | 51.9% | ? | ? | 58.9* | 53.1*
COc1cc(/C=N/NC(=O)CC2(C)OCCCO2)ccc1OCc1ccccc1 | ? | 6.8% | 33.0% | 8.1% | 8.6 | 23.0*
C=CC[n+]1c(-c2ccc(OC)c(OC)c2)csc1NNC(=O)Nc1ccccc1 | 3.98µM* | nt | ? | 10.3µM* | -17.4 | -1.8
O=C1C=CC(=O)N1c1ccc(I)cc1Cl | nt | nt | nt | nt | -6.7 | 0.3
O=C(Nc1ccc(Cl)c(Cl)c1)Nc1ccccn1 | -18.8% | 55.2% | nt | nt | 65.7* | 46.0*
Cc1ccc(NC(=S)NC(=O)c2ccccc2)cc1NC(=S)NC(=O)c1ccccc1 | -29.9% | 71.9% | nt | nt | 54.0* | 24.2*
O=S(=O)(Nc1cccc(-c2ccc(N3CCCCCC3)nn2)c1)c1ccc(C(F)(F)F)cc1 | 7.3% | 31.9% | ? | ? | 40.8* | 30.8*
COC(=O)COc1ccc(S(=O)(=O)Nc2ccc3c(c2)OCCO3)cc1C | 7.6% | -17.6% | 3.4%[46.1 µM] | 27.0%[46.1 µM] | 68.1* | 24.8*
CC(C)(C)OC(=O)N(CCc1ccccc1)Cc1ccc(OCc2cccc(NC(=O)C3CCCC3)c2)cc1 | -16.6%[8.37 µM] | -24.3% | nt | nt | nt | nt
Cc1nnc(SC(C)C(=O)Nc2nccs2)s1 (stereo unspecified) | 12.9% | -0.5% | nt | nt | -0.9 | -0.8
Cc1ccccc1C(=O)Nc1cccc(-c2ccc3nncn3n2)c1 | -9.2% | -10.2% | ? | ? | 28.4 | 12.1
O=C(CN(Cc1ccccc1)S(=O)(=O)c1ccccc1)N/N=C/c1ccc2c(c1)OCO2 | ? | nt | ? | 7.3µM* | 8.2 | 0.1
COc1ccc(CCNCC(=O)Nc2ccc(C)c(S(=O)(=O)N(C)C)c2)cc1 | ? | -16.4% | 1.0%[46.1 µM] | ? | -5.9 | 0.6
O=C(Nn1cnc2ccccc2c1=O)c1c(F)cccc1F | 16.9% | -13.7% | nt | nt | 2.6 | -1.9
CCOc1ccc(NC(=O)N(C2CCCCC2)C2CCN(C(C)=O)CC2)cc1 | 8.3% | -8.0% | nt | nt | nt | nt
Cc1ccccc1NC(=O)CSc1nc2ncc(Cl)cc2[nH]1 | -11.4% | -1.4% | nt | nt | -2.6 | -4.7
CC1(C(=O)N2CCCCC2)CCN1C(=O)c1ccccc1CCc1ccccc1 (stereo unspecified) | nt | 8.7% | nt | nt | nt | nt
CCCCOCCCn1cnc2c([nH]c3cc(OC)ccc32)c1=O | -3.8% | ? | -17.4%[46.1 µM] | 16.0% | 50.9 | -3.5
CCOC(=O)c1ccc(NC(=O)c2ccc(CN3CCOCC3)cc2)cc1 | ? | 25.1µM* | ? | ? | -0.4 | 8.5
COc1ccc(-c2ccnc(-c3ccc(OCCCF)cc3)n2)cc1 | ? | -11.2% | -1.2% | ? | 29.2 | 6.3
CCOc1ccc(C(=O)Nc2cc(-c3nc4ccccc4o3)ccc2C)cc1Cl | nt | -18.5% | nt | -4.8%[46.1 µM] | nt | nt
CC(=O)c1cccc(OCc2cc(C(=O)N(C)Cc3nccs3)no2)c1 | nt | 36.0% | nt | nt | nt | nt
CCOc1ccc(NC(=O)c2ccc(-c3ccccc3)s2)cc1 | nt | 26.5% | -3.1%[46.1 µM] | 18.1%[46.1 µM] | nt | nt
